Test results: PubChem BioAssay (NCI)
The panel holds about 79,000 compounds, 15% with a hit somewhere; the sample as a whole holds those more often. Values without a mark were called inactive. Calls of active or inactive are those of the source. Cut-off read from the data, not from the text of the source: active = growth inhibition above about 70%; inactive = the rest.

Test: NCI Yeast Anticancer Drug Screen. Data for the mlh1 rad18 strain (AID 175)
Details: S. cerevisiae mlh1 rad18 strain growth inhibition; at 50.0 µM; active compounds read high
Procedure, shortened: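 Vehicle-treated cultures served as the reference for growth inhibition in a yeast strain carrying DNA damage repair alterations exposed to each compound.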

| Structure (SMILES) | growth inhibition |
| --- | --- |
| C=CC(=O)N1C/C(=C\c2ccc(F)cc2)C(=O)/C(=C/c2ccc(F)cc2)C1 | 88.1% (active) |
| CCOc1ccc2c(c1)n([O-])c1ccccc1[n+]2=O | 99.1% (active) |
| O=C(/C(Cl)=N/O)c1ccccc1 | 50% |
| O=C(NC1CCN(Cc2ccccc2)CC1)c1ccc(I)cc1 | 76.8% (active) |
| O=C1c2ccccc2CCC1C(O)(C(F)(F)F)C(F)(F)F (stereo not given) | -11.3% |
| O=C(C(=O)n1ncc(Cl)c(Cl)c1=O)n1ncc(Cl)c(Cl)c1=O | 65.9% |
| OC1OCC(OCc2ccccc2)C(OCc2ccccc2)C1OCc1ccccc1 (stereo not given) | 98.5% (active) |
| CN1CCC(OC(=O)c2ccc3ncccc3c2)CC1 | 32% |
| CCC(c1ccc(O)cc1)C(CC)c1ccc(OCC(N)=O)cc1 (stereo not given) | 91.3% (active) |
| CCCCCCCC(=O)O[C@H]1[C@H]2[C@@H](CC1(C)C)C(=O)[C@]13O[C@H]1C(=O)[C@]1(CO1)[C@]23C | 91.5% (active) |
| CN1CCCN(C)C1c1cc([N+](=O)[O-])ccc1O | 98.9% (active) |
| CCOC(=O)C[n+]1c(C)sc2ccccc21 | 19.2% |
| O=C(O)C(CCc1cccc2ccccc12)c1ccccc1 (stereo not given) | 99.4% (active) |
| O=C1C(Cl)=C(Cl)C(=O)C2CC=CCC12 (stereo not given) | 99.5% (active) |
| Nc1n[nH]c(=O)c2cccnc12 | 3.25% |
| OC(CBr)c1cc(-c2ccccc2)nc2ccccc12 (stereo not given) | 28.2% |
| O=C(O)CCCc1ccc2c(c1)CC1(C2)Cc2ccc(CCCC(=O)O)cc2C1 | -5.8% |
| CC1=Nc2ccccc2/C1=C\c1c(C)[nH]c2ccccc12 | -32.6% |
| CC(=O)C(C(=N)C#N)C(=O)Nc1ccccc1 (stereo not given) | -15.2% |
| COc1ccc2nc3cc(Cl)ccc3c(NCCC[N+](C)(C)CCCCCCCCCC[N+](C)(C)CCCNc3c4ccc(Cl)cc4nc4ccc(OC)cc34)c2c1 | 96.2% (active) |

| Structure (SMILES) | growth inhibition |
| --- | --- |
| Oc1cc(Cl)cc2c1-c1ccc(Cl)cc1C2O (stereo not given) | 95.5% (active) |
| CC1(C)OC(=O)C(=NNc2ccccc2[N+](=O)[O-])C(=O)O1 | 18.1% |
| Clc1ccc(OCC2CO2)c(Cl)c1 (stereo not given) | 96.8% (active) |
| O=c1ccc([N+](=O)[O-])c[nH]1.[Ag] | 99% (active) |
| O=C1CSC(c2c[nH]c3ccccc23)N1c1cccc(Cl)c1 (stereo not given) | 84.5% (active) |
| Fc1cccc(NC(=S)SCc2ccco2)c1 | 97.2% (active) |
| S=c1[nH]nc(SCc2ccc(Cl)c(Cl)c2)c2[nH]cnc12 | 5.2% |
| Cc1c(Cl)cccc1NC(=O)/C(Cl)=C(\Cl)C(=O)O | 99.5% (active) |
| Nc1ccc2ccc3cccc4ccc1c2c34 | 88.9% (active) |
| O=C(C(/C=N/C(=S)NCc1ccccc1)=C(/O)c1ccccc1)c1ccccc1 | 98.7% (active) |
| C/C(=N\NC(=S)Nc1ccc(Cl)cc1)c1nc2ncccc2[nH]1 | 85.4% (active) |
| O=C(/C=C\c1ccc(Cl)c(Cl)c1)c1cccs1 | 85.5% (active) |
| CC12CC(O)C3C(CCC4CCCCC43C)C1CC/C2=N/O (stereo not given) | 94.6% (active) |
| CCCn1cc2c(SC)nc(SC)nc2n1 | 98.1% (active) |
| Cc1ccc(C2(O)c3ccccc3-c3ccccc32)cc1 | 99% (active) |
| C=CCc1ccc2c(C)cc[n+](C)c2c1O | 98.8% (active) |
| COC(=O)c1nc(NC#N)[nH]c(=O)c1CCCCCc1cnc(NC#N)nc1 | -6.1% |
| Cc1c2cnccc2c(C)c2c1c1ccccc1n2CCOC(=O)c1ccccc1 | 91.5% (active) |
| C/C(=N/O)c1ccc2c(c1)C(C)c1ccccc1-2 (stereo not given) | 75% (active) |
| Oc1ccc2ccccc2c1I | 90.8% (active) |
